# Assay results published in PubChem BioAssay (NCATS).
# Records with an inconclusive call do not appear. A call without a number means that no potency is given here. Activity calls are given as the source filed them. Unless noted, the call rests on the fitted dose curve.
# Assays:
# [1] = qHTS for Inhibitors of the Functional Ribonucleoprotein Complex (vRNP) of Lassa (LASV) Arenavirus: LASV Primary Screen - GLuc reporter signal (AID 1347082; calls by dose curve; tested in HEK293 reporter line; further: nearly all actives have a fitted effect of over 60% in size)
# [2] = qHTS for Inhibitors of the Functional Ribonucleoprotein Complex (vRNP) of Lassa (LASV) Arenavirus: Viability assay - alamar blue signal for LASV Primary Screen (AID 1347083; calls by dose curve; tested in HEK293 reporter line; further: nearly all actives have a fitted effect of over 80% in size; further: potency means the concentration at half of the fitted maximal effect)
# [3] = molecular target: Nucleoprotein (Lymphocytic choriomeningitis virus (strain Armstrong)) (UniProt P09992); assay: qHTS for Inhibitors of the Functional Ribonucleoprotein Complex (vRNP) of Lymphocytic Choriomeningitis Arenaviruses (LCMV): LCMV Primary Screen - GLuc reporter signal (AID 1347086); further: nearly all actives have a fitted effect of over 70% in size
# CRL-7250 = normal cell line; assay: qHTS assay to identify novel small-molecules to repurpose for Merkel cell carcinoma treatment (AID 1296009; active means well fitted inhibition curve with a large enough effect; further: nearly all actives have a fitted effect of over 60% in size); settings: MCC and control cell lines, CellTiter-Glo viability, 72 h; series mostly up to 92 µM
# How it was run: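 Viability readout: ATP luminescence (CellTiter-Glo) after 72 hr drug exposure at 37 degree celsius. Dose-response format was 8 points for NPC and 11 points for MIPE; data normalized to in-plate controls.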
# [4] = Confirmatory qHTS for VERO E6 Cytotoxicity Assay: Counterscreen for SARS-CoV-2 CPE Assay (AID 1508605); further: nearly all actives have a fitted effect of over 60% in size
# [5] = Confirmatory qHTS for activators (rescue) of SARS-CoV-2 Cytopathic Effect (CPE) (AID 1508606); further: potency means the concentration at half of the fitted maximal effect; nearly all actives have a fitted effect of over 70% in size
# [6] = Cytotoxicity counterscreen for inhibitors of SARS-CoV-2 cell entry (AID 1645845); further: nearly all actives have a fitted effect of over 50% in size
# How it was run: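 After a 15 min room-temperature ATPLite 1step step, luminescence reflected ATP remaining in HEK293-ACE2 cells exposed to compound for 1 h plus 48 h at 37 C, with percent activity set by cell and no-cell controls.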
# [7] = Primary qHTS to identify inhibitors of SARS-CoV-2 cell entry (AID 1645846); settings: activity change, negative = inhibition: at 57.1 µM (top of the series) unless noted; further: nearly all actives have a fitted effect of over 45% in size; further: potency means the concentration at half of the fitted maximal effect
# How it was run: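 HEK293-ACE2 (Expi293F, stable hACE2), 1500 cells/well, o/n 37C; cpd 23 nL pin, 1 h; MLV-PP w/ SARS-CoV-2-S (Wuhan-Hu-1, Δ19 C-term); 48 h 37C; Bright-Glo luminescence; normalized vs S-PP and bald PP.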
# [8] = qHTS for Inhibitors of the Functional Ribonucleoprotein Complex (vRNP) of Lymphocytic Choriomeningitis Arenaviruses (LCMV): Viability assay - alamar blue signal for LCMV Primary Screen (AID 1347085; calls by dose curve; tested in HEK293 reporter line; further: nearly all actives have a fitted effect of over 80% in size; further: potency means the concentration at half of the fitted maximal effect)
# [9] = qHTS profiling of the MIPE4 collection as inhibitors of Plasmodium falciparum (3D7) proliferation (AID 743344; call rule not given here); settings: P. falciparum 3D7 in erythrocytes, SYBR Green DNA fluorescence, 72 h; at 28.5 µM (top of the series) unless noted
# How it was run: (§1)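 Parasite DNA was quantified by SYBR Green I fluorescence (ex 485, em 535 nm) after overnight lysis in saponin/Triton buffer at room temperature. Cultures at 0.3% parasitemia and 2.5% hematocrit were first exposed to compound for 72 h at 37 C; signals were normalised to artemisinin (0.29 uM) and vehicle wells.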
# [10] = qHTS profiling of the MIPE4 collection as inhibitors of Plasmodium falciparum (DD2) proliferation (AID 743345; call rule not given here); settings: P. falciparum Dd2 in erythrocytes, SYBR Green DNA, 72 h; at 28.5 µM (top of the series) unless noted
# How it was run: as §1
# [11] = qHTS profiling of the MIPE4 collection as inhibitors of Plasmodium falciparum (DD2) proliferation (Rep 2) (AID 743346; call rule not given here); settings: P. falciparum Dd2 in erythrocytes, SYBR Green DNA, 72 h; at 28.5 µM (top of the series) unless noted
# How it was run: as §1
# [12] = qHTS profiling of the MIPE4 collection as inhibitors of Plasmodium falciparum (HB3) proliferation (AID 743347; call rule not given here); settings: P. falciparum HB3 in erythrocytes, SYBR Green DNA, 72 h; at 28.5 µM (top of the series) unless noted
# How it was run: as §1
# Chain of Nucleoprotein (Lymphocytic choriomeningitis virus (strain Armstrong)) (P09992 whole entry, looked up): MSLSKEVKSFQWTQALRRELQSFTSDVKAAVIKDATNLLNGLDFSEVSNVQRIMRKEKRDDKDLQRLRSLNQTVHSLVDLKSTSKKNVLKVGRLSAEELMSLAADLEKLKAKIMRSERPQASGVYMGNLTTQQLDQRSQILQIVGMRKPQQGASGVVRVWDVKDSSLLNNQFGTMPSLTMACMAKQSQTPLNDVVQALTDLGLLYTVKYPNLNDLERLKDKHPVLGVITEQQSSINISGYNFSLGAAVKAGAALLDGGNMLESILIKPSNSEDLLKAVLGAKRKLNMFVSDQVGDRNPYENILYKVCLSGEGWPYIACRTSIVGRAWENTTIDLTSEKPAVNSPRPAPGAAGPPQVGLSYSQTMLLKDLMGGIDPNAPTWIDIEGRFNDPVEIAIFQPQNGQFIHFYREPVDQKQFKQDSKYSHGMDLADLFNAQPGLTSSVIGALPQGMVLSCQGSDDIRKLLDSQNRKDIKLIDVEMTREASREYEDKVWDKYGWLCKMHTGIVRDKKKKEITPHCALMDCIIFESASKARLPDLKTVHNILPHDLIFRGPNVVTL
smiles,measurement,setting,value
Nc1ncnc2c1ncn2[C@@H]1O[C@@H](CO)[C@H](O)[C@H]1O,Potency,[1],inactive
same,Potency,[2],inactive
same,Potency,[3],inactive
same,Potency,CRL-7250,inactive
COc1cccc([C@@H](C)NCCCc2ccccc2Cl)c1,Potency,[1],inactive
same,Potency,[2],inactive
same,Potency,[3],inactive
same,Potency,[4],inactive
same,Potency,[5],10 µM (active)
same,Potency,[6],inactive
same,Potency,[7],22.4 µM (active)
same,Potency,CRL-7250,inactive
CN(C)C(=O)[C@H](O)[C@H](Cc1ccccc1)NC(=O)c1cc2cc(Cl)ccc2[nH]1,Potency,[1],inactive
same,Potency,[8],inactive
same,Potency,[3],inactive
same,Potency,[6],inactive
same,Potency,CRL-7250,inactive
CC(=O)N1CCN(c2ccc(OCc3nn(C)c(C)c3-c3cccc4c(CCCOc5cccc6ccccc56)c(C(=O)O)n(Cc5cccnc5)c34)cc2)CC1,Potency,[1],inactive
same,Potency,[2],inactive
same,Potency,[3],inactive
same,Potency,CRL-7250,inactive
CC(C)(OCc1nn(Cc2ccccc2)c2ccccc12)C(=O)O,Potency,[1],inactive
same,Potency,[6],inactive
same,Potency,[7],inactive
same,Potency,CRL-7250,inactive
NC1=N[C@H]2[C@H](CS[C@H]2CCCCC(=O)O)N1,"parasite growth, % of DMSO control",[9],88.8% [at 9.64 µM]
same,"parasite growth remaining, % of DMSO control (lower = more inhibition)",[10],94.1% [at 9.64 µM]
same,"parasite growth, % of control (lower = inhibition)",[11],82% [at 9.64 µM]
same,"growth, % of control",[12],44.4% [at 9.64 µM]
same,Potency,[1],inactive
same,Potency,[2],inactive
same,Potency,[3],inactive
same,Potency,[6],inactive
same,"activity change, negative = inhibition",[7],-19.4% [at 27.1 µM]
same,Potency,CRL-7250,inactive
CC1(C)Cc2c(sc(NC(=S)NC(=O)c3ccccc3)c2C(=O)O)CO1,Potency,[2],21.7 µM (active)
same,Potency,[8],38.5 µM (active)
same,Potency,[6],inactive
same,Potency,[7],inactive
same,Potency,CRL-7250,inactive
CCCCCCCCCCCC1=C(O)C(=O)C=C(O)C1=O,Potency,[2],4.85 µM (active)
same,Potency,[6],inactive
same,Potency,[7],inactive
same,Potency,CRL-7250,inactive
CN(C)S(=O)(=O)c1ccc(NC(=S)N2CCC(C(O)(c3ccccc3)c3ccccc3)CC2)cc1,Potency,[4],inactive
same,Potency,CRL-7250,inactive
